Where “and” joins values, the source holds several entries; their conditions need not be identical. Equal entries are not always repeated. Inconclusive results are not listed. Some compounds were tested as several samples or in several runs, with calls that do not always agree. Calls of active or inactive are those of the source. Calls come from the whole dose curve; as a rule, active = well fitted curve in the direction sought with a large enough effect; inconclusive = small, poorly fitted or top-dose-only effect, or another doubt; inactive = no such curve, though single readings can be large; an effect the other way counts as inactive or inconclusive.

A short description of assay [1]: Viability qHTS for spleen associated tyrosine kinase inhibitor (SYKi) naive MV4-11 cells (AID 1963823). Note: nearly all actives have a fitted effect of over 40% in size. The following applies: MV4-11 AML viability, CellTiter-Glo luminescence, 72 h; series mostly up to 45 µM. The gist of the method: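 Luminescence from CellTiter-Glo, developed 10 min at room temperature, gave viability of MV4-11 cells never exposed to SYK inhibitor. Cells (500/well) had been incubated with compounds for 72 hr under standard culture conditions.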
For orientation: In qHTS, concentration-response curves come from the screen itself.

Assay [2] can be described thus: Viability qHTS for spleen associated tyrosine kinase inhibitor (SYKi) drug resistant MV4-11 cells (AID 1963824). Note: nearly all actives have a fitted effect of over 35% in size. The following applies: SYKi-resistant MV4-11 viability, CellTiter-Glo, 72 h; series mostly up to 45 µM. The procedure, abridged: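 SYK-inhibitor-resistant MV4-11 AML cells were seeded at 500 per well onto compound and cultured 72 hours (37 °C, 5% CO2). CellTiter-Glo was then added, and after 10 min at room temperature, luminescence gave viability.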

The nature of assay [3]: Cellular viability qHTS for adrenocortical cancer (ACC) cell line SW-13 (AID 1963989).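 For activity (max response): cells grown in serum-free medium with ITS supplement; % is set by controls: 0 for no effect and ±100 for the full control effect.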 Note: nearly all actives have a fitted effect of over 65% in size. The following applies: SW-13 ACC cells viability, CellTiter-Glo, 48 h; activity (max response): stronger effect = lower value. The gist of the method:
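Compound titrations (up to 46 uM final, in DMSO) were applied to SW-13 cells for 48 h at 37C/5% CO2. Reading used CellTiter-Glo after 20 min at room temperature; fitted curves yielded IC50 and efficacy.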

Assay [4] is described as follows: Cellular viability qHTS for adrenocortical cancer (ACC) cell line NCI-H295R (AID 1963990). Note: nearly all actives have a fitted effect of over 60% in size. The following applies: CellTiter-Glo ATP luminescence, 48 h; series mostly up to 46.1 µM. The gist of the method:
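Readout: CellTiter-Glo luminescence, 20 min RT. Exposure: 48 h, 37C/5% CO2. Cells: NCI-H295R, ITS-DMEM serum-free. Range: up to 46 uM. Analysis: 4PL fit, IC50 plus efficacy.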
Potency is the fitted concentration of half-maximal effect.

With `NC(=O)c1ncn([C@@H]2O[C@H](CO)[C@@H](O)[C@H]2O)c1O`, the Potency result in assay [1], in assay [2] and in assay [4] was “inactive” throughout. In addition, the activity (max response) in assay [3] was 14.2% (inactive) and 14.7% (inactive) and 8.98% (inactive).

For the compound `CCCCNc1ncc2c(-c3ccc(F)cc3)nn(CC3CCC(N)CC3)c2n1` (stereo unspecified), the Potency in assay [1] was 8 nM (active); in assay [2], 11.2 nM (active); in assay [3], 11300 nM (active); in assay [4], 7150 nM (active).

As to `CC(=O)c1cc2c(o1)C(=O)c1ccccc1C2=O`, the Potency in assay [1] is 1180 nM (active); in assay [2] it was 1320 nM (active); in assay [3], 3160 nM (active); in assay [4], 891 nM (active).

Regarding `C#CC[C@H](c1nc2cc(Cl)ccc2c(=O)n1Nc1ccccc1)N(CCCN)C(=O)c1cccc(Cl)c1F`, the Potency is 164 nM (active) in assay [1], 206 nM (active) in assay [2], 251 nM (active) in assay [3] and 3550 nM (active) in assay [4].

Consider `Cc1nc2cccc(N)c2c(=O)n1C1CCC(=O)NC1=O` (stereo unspecified), for which the Potency in assay [1] was 209 nM (active). Besides, the Potency result in assay [2] and in assay [4] was “inactive” in each case. Also, the activity (max response) in assay [3] is 3.79% (inactive).

With `CC1c2cccc(O)c2C(O)=C2C(=O)C3(O)C(O)=C(C(N)=O)C(=O)C(N(C)C)C3C(O)C21` (stereo unspecified), the values for the Potency in assay [1] and in assay [2] were 20900 nM (active) and 11800 nM (active), respectively. For the same compound, the activity (max response) in assay [3] is 8.67% (inactive). In addition, the Potency result in assay [4] is “inactive”.

`C[C@H]1O[C@H](O[C@H]2[C@H](O)[C@@H](O)[C@@H](O[C@H]3[C@H](O)[C@@H](O)C(O)O[C@@H]3CO)O[C@@H]2CO)[C@H](O)[C@@H](O)[C@@H]1N[C@H]1C=C(CO)[C@@H](O)[C@H](O)[C@H]1O` (stereo partly specified): the Potency result in assay [1], in assay [2] and in assay [4] was “inactive” each time. For the same compound, the activity (max response) in assay [3] is -4.82% (inactive).

As to `Cc1[nH]c2ccc(F)cc2c1-c1nc2c3cccnc3c3ncccc3c2[nH]1`, the Potency in assay [1] was 231 nM (active); in assay [2], 184 nM (active); in assay [3], 2240 nM (active); in assay [4], 3160 nM (active).

`OCCn1cc(-c2ccc3c(c2)CC/C3=N\O)c(-c2ccncc2)n1`: the Potency in assay [1] is 16400 nM (active); in assay [2], 18600 nM (active). Besides, in assay [3], the activity (max response) is -9.16% (inactive). In assay [4], the Potency result was “inactive”.

Turning to `CONC(=O)Nc1ccc(-c2sc3c(c2CN(C)Cc2ccccc2)c(=O)n(-c2ccccc2)c(=O)n3Cc2c(F)cccc2F)cc1`, the Potency in assay [1] and in assay [2] was 16600 nM (active) each time. Further, the activity (max response) in assay [3] was -8.17% (inactive). Further, the Potency entry in assay [4] is “inactive”.

On to `O=C(OCC1(COC(=O)c2cccnc2)CCCC(COC(=O)c2cccnc2)(COC(=O)c2cccnc2)C1O)c1cccnc1`, for which the Potency entry in assay [1], in assay [2] and in assay [4] was “inactive” each time. In addition, the activity (max response) in assay [3] was 7.27% (inactive).

Take `CC[C@@H](C)Nc1cc(C(=O)NC2CC3CCC(C2)N3c2ccc(C(=O)C3CC3)cn2)c(C)cc1C(N)=O` (stereo partly specified): the Potency in assay [1] is 41.7 nM (active); in assay [2], 20.6 nM (active); in assay [3], 355 nM (active); in assay [4] it was 355 nM (active).

`O=C(CCc1ccc(O)cc1)c1c(O)cc(O)cc1O[C@@H]1O[C@H](CO)[C@@H](O)[C@H](O)[C@H]1O`: the Potency entry in assay [1], in assay [2] and in assay [4] was “inactive” throughout. Besides, the activity (max response) in assay [3] was 0.618% (inactive).

As for `COc1ccc([C@@H]2Sc3ccccc3N(CCN(C)C)C(=O)[C@@H]2OC(C)=O)cc1`, the Potency result in assay [1] and in assay [4] was “inactive” throughout. In addition, in assay [2], the Potency is 7.5 µM (active) and inactive. Moreover, the activity (max response) in assay [3] was -9.3% (inactive) and 4.69% (inactive).

As for `CC(/C=C/C(=O)NO)=C\[C@@H](C)C(=O)c1ccc(N(C)C)cc1`, the Potency is 326 nM (active) and 296 nM (active) in assay [1]; 259 nM (active) and 332 nM (active) in assay [2]; 6310 nM (active) in assay [3]; 3980 nM (active) in assay [4].

As for `CC(=O)OCC[N+](C)(C)C`, the Potency result in assay [1], in assay [2] and in assay [4] was “inactive” each time. In assay [3], the activity (max response) is 10.9% (inactive).

Regarding `COc1cc(C(=S)N2CCOCC2)ccc1O`, the Potency result in assay [1], in assay [2] and in assay [4] was “inactive” in each case. In assay [3], the activity (max response) is -19.3% (inactive).

Turning to `COc1ccc(S(=O)(=O)Nc2nnc(CC(C)C)s2)cc1`, the Potency result in assay [1], in assay [2] and in assay [4] was “inactive” each time. In addition, the activity (max response) in assay [3] is -5.12% (inactive).

With `COc1ccc(S(=O)(=O)N2CCc3cccc(-c4ccncc4)c32)cc1`, the Potency in assay [1] is 833 nM (active); in assay [2], 833 nM (active); in assay [3] it was 316 nM (active); in assay [4] it was 158 nM (active).

With `Fc1ccc(-c2csc3ncnc(NCc4ccc5c(c4)OCO5)c23)cc1`, the Potency was 1660 nM (active) in assay [1], 1660 nM (active) in assay [2], 15800 nM (active) in assay [3] and 25100 nM (active) in assay [4].

As to `N[C@@H]1CN(c2c(F)cc3c(=O)c(C(=O)O)cn([C@@H]4C[C@@H]4F)c3c2Cl)CC12CC2`, the Potency entry in assay [1], in assay [2] and in assay [4] was “inactive” throughout. Moreover, the activity (max response) in assay [3] is -10.4% (inactive).

With `c1cc(-c2cnn3cc(-c4ccc(N5CCNCC5)cc4)cnc23)c2cccnc2c1`, the Potency in assay [1] was 662 nM (active); in assay [2], 920 nM (active); in assay [3], 22400 nM (active); in assay [4], 6310 nM (active).

As to `CC(=O)Nc1ccccc1`, the Potency result in assay [1], in assay [2] and in assay [4] was “inactive” in each case. Further, the activity (max response) in assay [3] was -1.24% (inactive).

For the compound `CSc1ccc(C(=O)c2[nH]c(=O)[nH]c2C)cc1`, the Potency entry in assay [1], in assay [2] and in assay [4] was “inactive” each time. Moreover, the activity (max response) in assay [3] was 15.3% (inactive).

These data come from PubChem BioAssay (NCATS).
